Assay outcomes: PubChem, Center for Chemical Genomics, University of Michigan
HIV TAR-Tat – TAR RNA-Tat peptide displacers, HIV-1, primary screen, biochemical, FRET, FAM/TAMRA-labeled Tat. HIV-1 TAR RNA, Tat peptide displacement FRET; stronger effect = higher value. z-score (no concentration beside the values). actives 0.6% (n = 100,000); active means z-score of 3 or more in at least 2 runs
CDC25B CDK2 inh – primary biochemical HTRF screen for blockers of M-phase inducer phosphatase 2 binding to CDK2/cyclin A. P30305+P24941. HTRF CDC25B-CDK2/CyclinA binding, anti-His/anti-Flag; stronger effect = higher value. z-score (no concentration beside the values). actives 0.72% (n = 94,000). AID 1259370, 2018; in the data active means z-score above about 3.2
* marks the source's active call; other numbers are inactive results; nt = no result shown; ! = a repeat was not active. A selection: hits, their analogues and other compounds. The true share with any hit is near 0.93%.

SMILES	HIV TAR-Tat	CDC25B CDK2 inh
Cc1ccc(-c2c(N3CCN(c4cc(C)ccc4C)CC3)c(=O)c2=O)cc1	1.5	nt
CC(CCc1ccccc1)NC(=O)CSc1nc(-c2ccccc2F)nc2cc(=O)[nH]n12 (stereo unspecified)	-0.12	nt
Cc1cc(NC(=O)NC2CC(=O)N(C3CCCC3)C2)ccc1Br (stereo unspecified)	0.95	-1.3
Cc1cc(Nc2ccc(N3CCN(C)CC3)cc2)nc(C)n1	-1.6	11*
O=C(Cn1cnc2nc3c(cc2c1=O)CCCC3)NC1CCCCC1	-1.2	-3.3
Cc1ccc(-c2c(N3CCN(c4cc(Cl)ccc4C)CC3)c(=O)c2=O)cc1	0.37	nt
C=C1c2cccc(O)c2C(O)=C2C(=O)[C@]3(O)C(O)=C(C(N)=O)C(=O)[C@@H](N(C)C)[C@@H]3[C@@H](O)[C@H]12	16*	nt
CC1CCCC(NC(=O)C2(C)Cn3c(cc4occc43)C(=O)N2CC2CCCO2)C1C (stereo unspecified)	6.8*	nt
O=c1c(O)c(-c2ccc(O)c(O)c2)oc2cc(O)cc(O)c12	28*!	-1.9
CN(C(=O)CSc1nc(-c2ccc3c(c2)OCO3)nc2cc(=O)[nH]n12)c1ccccc1	2.8	nt
O=C(COc1ccc(Br)cc1)Nc1noc(-c2cccs2)n1	-0.04	-9.1
N#Cc1cc2c(=O)n3ccccc3nc2n(-c2ccccc2F)c1=O	-2.4	1.8
Cc1n[nH]c(C)c1Cc1cc(C(=O)NC2CCCCC2)sc1N1CCOCC1	1.4	-1.3
O=C(/C=C/c1ccco1)Nc1ccc(C(=O)O)cc1NC(=O)/C=C/c1ccco1	nt	17*
N#Cc1nc(/C=C/c2cccs2)oc1N1CCNCC1	-1.5	9.3*
O=c1ccc(-c2ccc(S(=O)(=O)Nc3ccc(Br)cc3F)o2)n[nH]1	18*	nt
N#CC1=C2N=C(N)c3ccccc3N2C2=C(C(=O)CCC2)C1c1ccc(Cl)cc1 (stereo unspecified)	1.5	-1.3
CC1CCCCC1NC(=O)c1cc2c(s1)-c1ccc(Cl)cc1S(=O)(=O)C2 (stereo unspecified)	0.72	-10
Cc1ccccc1Nc1nc(NCc2ccco2)c2ccccc2n1	-0.17	6*
CN1CCN(c2cc(NCC(=O)O)c3c4c(onc24)-c2ccccc2C3=O)CC1	0.58	3.9*
CNC(=O)c1c(NC(=O)c2ccc3c(c2)OCCO3)sc2c1CCCCC2	1.1	nt
COc1cc2ncc(S(=O)(=O)c3ccc(C)cc3)c(N3CCCC(C)C3)c2cc1OC (stereo unspecified)	-1.6	0.09
COC(=O)c1sc2ccccc2c1S(=O)(=O)N1CCN(c2ncccn2)CC1	-1.9	nt
COc1ccc(S(=O)(=O)N2CCN(c3cc(N4CCCCC4)nc(C)n3)CC2)cc1C	0.48	-2.1
C[C@@H]1O[C@@H](O[C@H]2[C@H](Oc3cc(O)c4c(=O)cc(-c5ccc(O)cc5)oc4c3)O[C@H](CO)[C@@H](O)[C@@H]2O)[C@H](O)[C@H](O)[C@H]1O	1.1	nt
SMILES	HIV TAR-Tat	CDC25B CDK2 inh
Cc1cc(O)c2c(c1)Cc1cccc(O)c1C2=O	7.7*	nt
COC(=O)c1cc(C)nc2c1c(=O)nc(SCC(=O)N(C)C1CCCCC1)n2C1CC1	-0.84	nt
O=c1c2c3c(sc2nnn1CCCOc1ccccc1)CCCC3	1.5	1
COc1cc(Nc2nc3c(S(=O)(=O)c4ccccc4)nnn3c3ccsc23)cc(OC)c1	-1.1	nt
N[C@@H](Cc1ccc([N+](=O)[O-])cc1)C(=O)O	nt	-1.5
O=S(=O)(NCCc1nnc2ccc(SCc3ccccc3F)nn12)c1ccccc1	-0.99	nt
COc1ccc(S(=O)(=O)c2c(C(=O)c3ccc(C)cc3)cnc3cc4c(cc23)OCO4)cc1	-0.24	0.07
COC(=O)c1[nH]c2sc3c(c2c1NC(C)=O)CCCC3	-0.25	4.7
Cc1ccnc(N2C(=O)c3ccccc3C2Nc2ccccc2)c1 (stereo unspecified)	1.2	0.36
COc1ccc2c(C(=O)O)cc(=O)[nH]c2c1	-0.28	-1.2
Cc1ccc(Cc2nnc(-c3ccc(N)cc3Cl)o2)cc1	-0.34	nt
CCN1CCc2c(sc(-n3cccc3)c2CNC(=O)Nc2ccc(F)c(Cl)c2)C1	-7.6	nt
N.N.N.N.N.N.N.N.N.N.N.N.N.N.O.O.[Cl-].[Cl-].[Cl-].[Cl-].[Cl-].[Cl-].[Ru+4].[Ru+5].[Ru+5]	nt	4.2*
COc1cc(OC)cc(C(=O)Nc2sc3c(c2C(N)=O)CCCC3)c1	nt	-0.63
O=C(Nc1cccc2nsnc12)c1cccc(-n2cnnc2)n1	14*	nt
c1ccc(-c2c3ssnc-3c3ccccc23)cc1	nt	17*
O=C1C(c2ccccc2)=C(Nc2ccc(F)cc2)c2ccccc21	0.45	-1
CSc1ncc2c(=O)n(-c3ccc(C)cc3C)c(=O)[nH]c2n1	1.1	nt
C1=C(c2ccc3c(c2)c2c4n3CCNC4CCC2)CCC1 (stereo unspecified)	nt	14*
CCOC(=O)c1cnc(SCC(=O)N2CCCC(C)C2)nc1N (stereo unspecified)	0.56	nt
C(=C\CSc1ccccn1)/CSc1ccccn1	nt	-1.3
Cc1cnc(NC(=O)C(=O)c2cc(C)n(-c3ccc(Cl)cc3)c2C)s1	0.34	-2.6
CNC(=O)c1c(NC(=O)c2ccc(C(=O)c3ccccc3)cc2)sc2c1CCC2	0.7	nt
CC(O)CNC(=O)c1c(O)nc2ccccn2c1=O (stereo unspecified)	0.01	-1.7
